Hits are enriched below; roughly 1.3% of the tested compounds scored in any of these assays.
TcdB inh: TcdB glycohydrolase inhibition. P18177. TcdB glycohydrolase enzymatic assay, plate reader. inhibition, % at 9.99 µM. 350,000 compounds, 0.24% hits; in the data active = inhibition above about 10%
PfHsp40 rescue: compounds rescuing yeast from Plasmodium falciparum HSP40 toxicity. 340,000 compounds, 0.68% hits. growth rescue, % at 12.5 µM. S. cerevisiae expressing PfHsp40, growth rescue, ATP luminescence. AID 504582; in the data active = growth rescue above about 28%, passing the limit was not always enough;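 note: yeast W303a lacking pdr1 and pdr3 grown in galactose medium; growth measured after three days at 30 °C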
Sa ugtP lethal: kills S. aureus RN4220 lacking UgtP. growth inhibition, % (concentration not given with the values). 330,000 compounds, 0.54% hits. S. aureus RN4220 ugtP deletion, OD600 growth, 16 h; in the data active = growth inhibition above about 68%;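 note: plate controls were untreated wells for no effect and antibiotic for full effect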
RN4220 kill: S. aureus RN4220 growth inhibition; inhibition, % (test concentration not listed); OD600, 16 h; 330,000 compounds, 0.33% hits; in the data active = inhibition above about 85%;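 note: plate controls were untreated cells for no effect and reference antibiotic for full effect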
MazEF act: increases E. coli MazEF RNase cleavage of RNA | P0AE70 | FAM/BHQ RNA-DNA oligo cleavage fluorescence, 5 h | activation, % at 20 µM | 350,000 compounds, 0.32% hits; in the data active = activation above about 50%
Target sequence (P0AE70 whole entry, looked up): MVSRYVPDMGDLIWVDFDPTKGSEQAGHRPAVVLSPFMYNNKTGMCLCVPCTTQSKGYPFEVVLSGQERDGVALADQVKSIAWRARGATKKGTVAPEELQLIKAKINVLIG
Mtb hypoxia rep: Mtb hypoxia fluorescent reporter inhibition | M. tuberculosis hypoxia-regulated fluorescent reporter, fluorescence | fluorescence inhibition, % (test concentration not listed) | 300,000 compounds, 0.1% hits; in the data active = fluorescence inhibition mostly above about 23%, no sharp cut-off; inactive = mostly below about 17%
Starred values were filed as active, the others as inactive; . = no result given; + = active, no number; ! = not confirmed by another sample.

SMILES | TcdB inh | PfHsp40 rescue | Sa ugtP lethal | RN4220 kill | MazEF act | Mtb hypoxia rep
CC1=NN(C(N)=S)C(=O)C1N=Nc1cccc(Cl)c1C (configuration not stated) | 1.3 | 104.1* | 13.1 | 9.4 | 3.2 | 11.3
C[C@H]1CCCCO[C@@H](CN(C)C(=O)Nc2ccccc2)[C@@H](C)CN([C@@H](C)CO)C(=O)c2cc(NC(=O)Nc3cccc4ccccc34)ccc2O1 | 0.4 | . | . | . | . | .
COc1cccc(Oc2ccc3nnc(C(F)(F)F)n3n2)c1 | 11.3* | 0.6 | -0.1 | 5.6 | -6.3 | 19.0
Cc1ccccc1N1C(=O)CC(N(O)c2ccccc2)C1=O (configuration not stated) | . | -1.0 | 9.8 | 0.0 | 2.5 | 10.9
COc1ccc(-c2nc3ccccc3n2Cc2ccccc2)cc1 | . | 1.2 | 27.6 | -3.8 | 5.7 | .
NC(=NOC(=O)Nc1ccc(Cl)cc1)c1ncc(C(F)(F)F)cc1Cl | . | . | -25.4 | 0.1 | . | 8.0
COC(=O)CN1C(=O)C2C(c3ccc(C)o3)N3C(=O)CN(CCO)C(=O)[C@@]3(C)C2C1=O (some centres not stated) | . | . | 0.3 | 6.8 | . | 7.5
O=C(/C=C/c1cccs1)NC(=S)Nc1ccccc1 | 0.6 | -1.5 | + | 97.2 | 3.8 | 7.1
Cc1nn(C)cc1-c1n[nH]c(=S)n1-c1ccc(F)cc1 | 10.4* | 0.5 | 2.0 | 1.2 | 2.5 | 2.6
COc1cc(/C=C/C(=O)OCC(=O)NCc2ccco2)ccc1O | 14.5* | -0.3 | . | . | 1.6 | .
Cc1ccc(S(=O)(=O)NC(=O)NCc2ccc3c(c2)OCO3)cc1 | . | 54.6* | 4.7 | 5.9 | 2.3 | 2.5
CCOC(=O)c1cc2c(=Cc3ccc(N(C)C)cc3)c3ccccc3n2[n+]1C | 3.3 | 284.4* | . | . | 36.3 | .
CCOc1ccc(NC(=O)C2CCCN(S(=O)(=O)c3ccc4[nH]c(=O)ccc4c3)C2)cc1 (configuration not stated) | 0.6 | 48.6* | 1.7 | 5.7 | -17.4 | -1.5
COc1ccc2nc3ccccc3nc2c1NC(=O)c1ccc(Cl)cc1Cl | . | 1.2 | -16.5 | 4.7 | + | -8.6
Cc1ccc(O)c(NC(=O)C2CC(c3c(F)cccc3Cl)=NO2)c1 (configuration not stated) | . | 36.1* | -7.8 | 6.4 | 6.4 | 14.9
COC(=O)c1cc(COc2ccc3c4c(c(=O)oc3c2)CCCC4)c(C)o1 | . | -2.5 | 1.2 | 3.2 | 6.6 | 5.9
O=[N+]([O-])c1ccc(N=Nc2c(O)[nH]c3ccc(F)cc23)cc1 | 0.0 | 0.4 | -17.8 | -10.9 | -24.5 | 1.6
Cc1ccc(/C=C2\Oc3cc(OC(=O)N4CCOCC4)ccc3C2=O)cc1 | . | 0.4 | -1.2 | 3.3 | 5.3 | -3.7
Cc1ccc(C(=O)NCCn2cc(SCC(=O)Nc3cc(C)on3)c3ccccc32)cc1 | 15.1* | 1.1 | 3.5 | 16.3 | -1.3 | -11.7
C[C@H]1CN([C@@H](C)CO)S(=O)(=O)c2ccc(C#Cc3ccncc3)cc2O[C@H]1CN(C)C(=O)C1CCOCC1 | -0.4 | . | . | . | . | .
CCOC(=O)C1=CN(Cc2cccc(Br)c2)S(=O)(=O)N(C)C1C (configuration not stated) | 0.3 | 39.6* | 9.6 | 5.8 | -1.8 | 0.5
CSC1=N/C(=C\c2ccccc2)C(=O)N1C | 4.6 | 40.1* | 4.9 | 4.1 | -2.2 | 2.6
CCCNC(=O)c1ccc2c(=O)c(O)c(-c3ccc(C)cc3)[nH]c2c1 | 1.1 | -1.2 | . | . | 1.0 | .
NC(=O)CNC(=O)C1CC2(CC(c3ccc(Cl)cc3)=NO2)CN1C(=O)c1ccc(Br)cc1 (configuration not stated) | . | . | -1.2 | 2.7 | . | 8.8
COc1ccccc1CNC(=O)CNC(=O)N1CC(=O)Nc2ccccc21 | 11.3* | -0.2 | 2.0 | 0.0 | 4.1 | 2.0
SMILES | TcdB inh | PfHsp40 rescue | Sa ugtP lethal | RN4220 kill | MazEF act | Mtb hypoxia rep
COc1ccc(/C=C/c2nc3ccccc3n2C)cc1 | 13.3* | -3.1 | 1.1 | 16.6 | 9.7 | 3.8
N=c1n(CC(=O)c2ccc([N+](=O)[O-])cc2)c2ccccc2n1Cc1ccccc1Cl | . | -1.7 | -18.1 | -0.9 | 9.0 | 1.2
Cc1nc2c(=O)n(C)c(=O)nc-2n(C)n1 | . | -0.8 | 38.8 | 36.6 | -27.4 | .
COC(=O)c1cccc(NC(=S)Nc2ccccc2Cl)c1 | 0.8 | -1.4 | 0.2 | 2.8 | -2.8 | -0.5
CC(C)Oc1ccccc1-c1cc(C(=O)NN=Cc2cccnc2)c2ccccc2n1 | . | . | 2.7 | 3.4 | . | -2.4
O=C(/C=C/c1ccco1)NC(=S)Nc1cccc(-c2nc3ccccc3o2)c1 | . | -0.5 | 97.9* | 15.2 | 1.8 | .
O=c1c2ccccc2ncn1N=Cc1ccccc1 | . | . | 3.4 | 2.5 | . | 2.6
CCOC(=O)c1c(C)[nH]c(C(=O)N/N=C\c2ccccc2O)c1C | 1.4 | 37.2* | . | . | 1.5 | .
CC(C)CC#Cc1cnc2c(c1)C(=O)N([C@H](C)CO)C[C@H](C)[C@H](CN(C)C(=O)Cc1ccncc1)O2 | 0.5 | . | . | . | . | .
CC(C)(C)C1CCc2[nH]c3ccccc3c(=O)c2C1 (configuration not stated) | . | 102.2* | 0.9 | 4.3 | 2.1 | -14.0
COC(=O)c1cc(COc2ccc3oc(C)c(C(=O)OC(C)C)c3c2)c(C)o1 | . | 0.9 | 95.9* | 1.8 | -3.4 | .
Cn1c(C=NO)nc2ccccc21 | . | . | 2.5 | 8.2 | . | 4.2
O=C(Nc1cc(S(=O)(=O)N2CCOCC2)ccc1Cl)C(=O)c1c(-c2ccccc2)cc2ccccn12 | . | 66.4* | -10.4 | 10.2 | 2.4 | 12.7
Nc1ccc(C(=O)NN=Cc2cc(N=Nc3cccc4ccccc34)ccc2O)cc1 | . | . | -0.3 | -0.4 | . | 18.6
COc1ccc(S(=O)(=O)N(C)C[C@@H]2OCCCC[C@@H](C)Oc3ccc(NS(=O)(=O)c4ccc(C)cc4)cc3C(=O)N([C@H](C)CO)C[C@@H]2C)cc1 | -0.5 | . | . | . | . | .
O=C(CN1CCN(Cc2ccccc2)CC1)NN=Cc1ccco1 | . | . | 4.2 | 2.0 | . | 5.8
O=C(NN=C(c1ccccc1)c1ccccn1)c1ccccc1 | -7.9 | 44.4* | . | . | 5.7 | .
O=C(OCC(=O)C12CC3CC(CC(C3)C1)C2)c1ccc(O)cc1 | -1.4 | 424.9* | 4.6 | 0.0 | -11.3 | 4.9
C[C@@H]1CN([C@H](C)CO)C(=O)c2cccc(NS(C)(=O)=O)c2O[C@@H]1CN(C)S(=O)(=O)c1cn(C)cn1 | 0.4 | . | . | . | . | .
CCc1sc(C(=O)Nc2nc(-c3ccccn3)cs2)cc1C | . | 441.1* | 1.1 | 35.6 | 13.5 | -1.0
COC(=O)c1c(N=CN(C)C)sc2c1CCN(c1ncc(C(F)(F)F)cc1Cl)C2 | . | . | 58.5 | 26.0 | . | 9.6
Cc1ccc(NCc2nc3ccccc3n2C)cc1 | . | -1.2 | 5.6 | 1.0 | 1.7 | .
O=C(NN=Cc1cccnc1)c1ccc(S(=O)(=O)N2CCCCCC2)cc1 | . | . | 1.1 | 5.4 | . | 6.3
C[C@H]1CN([C@@H](C)CO)C(=O)c2c(c3ccccc3n2C)-c2ccccc2CO[C@H]1CN(C)S(=O)(=O)c1cn(C)cn1 | -0.3 | . | . | . | . | .
CCOC(=O)[C@@H]1[C@H]2COc3ccccc3[C@H]2N2C(=O)N(c3ccc(C(F)(F)F)cc3)C(=O)[C@]12C | 1.3 | 92.2* | . | . | 7.3 | .
CCOC(=O)Nc1sc2c(c1C(=O)OCC)CCC2 | . | 0.4 | 61.2 | -1.0 | -4.7 | 5.4

Screening data deposited in PubChem BioAssay by several laboratories.
